PubChem BioAssay
The source made the active and inactive calls. Unless noted, no rule for the calls is given here.

Tests used:
[1] = tested on: XIP peptide (Xip251-270) binding; assay: small-molecule binders of XIP peptide, primary screen, biochemical, small-molecule microarray, fluorescence 635/667 nm, 0.1 µg/mL protein (AID 1182); settings: fluorescent protein binding, 635 nm, higher = more signal, called active from +8 up or from −8 down
XIP peptide (Xip251-270) = assay: small-molecule binders of XIP peptide, primary screen, biochemical, small-molecule microarray, fluorescence 635/667 nm, 0.5 µg/mL protein (AID 1183); settings: small-molecule microarray binding, fluorescence 635 nm; higher = more signal
[2] = Plasmodium falciparum growth inhibition, primary screen, strain 3D7, DAPI fluorescence, 100 nL (AID 1184);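 also: parasites grown inside human red blood cells in medium with human serum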; settings: P. falciparum 3D7 growth, 3 d, higher = more signal
[3] = target: Homeobox protein Hox-A13 (Mus musculus) (UniProt Q62424); assay: inhibitors of HoxA13-DNA binding, primary screen, biochemical, fluorescence polarization, labeled oligonucleotide (AID 1185); settings: 15 min, higher = more signal, called active from +8 up or from −8 down
Chain of Homeobox protein Hox-A13 (Mus musculus) (Q62424 whole entry, looked up): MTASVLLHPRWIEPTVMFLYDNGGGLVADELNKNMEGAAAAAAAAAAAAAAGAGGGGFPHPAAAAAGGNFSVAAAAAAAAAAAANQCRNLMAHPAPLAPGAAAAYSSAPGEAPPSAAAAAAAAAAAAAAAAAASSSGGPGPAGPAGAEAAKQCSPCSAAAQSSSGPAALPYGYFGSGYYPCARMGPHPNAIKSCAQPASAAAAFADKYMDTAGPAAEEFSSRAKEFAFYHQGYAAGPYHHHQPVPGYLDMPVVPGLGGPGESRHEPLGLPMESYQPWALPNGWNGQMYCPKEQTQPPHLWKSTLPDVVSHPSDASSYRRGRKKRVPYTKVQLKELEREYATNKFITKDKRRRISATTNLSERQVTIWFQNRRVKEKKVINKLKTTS

[4] = inhibitors of hydroxyurea-induced Chk1 phosphorylation, primary screen, imaging, HeLa, phospho-Chk1 antibody, percent positive cells (AID 1186); settings: hydroxyurea-induced phospho-Chk1 immunofluorescence imaging, higher = more signal
[5] = inhibitors of hydroxyurea-induced Chk1 phosphorylation, primary screen, imaging, HeLa, phospho-Chk1 nuclear intensity (AID 1187); settings: hydroxyurea-induced phospho-Chk1 immunofluorescence imaging, higher = more signal

CCOC(=O)C1=C[C@@H](C(C)(C)C)N(S(=O)(=O)c2ccc(C)cc2)[C@H]1c1ccc(OC)cc1
composite z-score [1]: 0.58 (inactive)
composite z-score (XIP peptide (Xip251-270)): 0.582
z-score [2]: -1.88
z-score [3]: -0.488 (inactive)
z-score [4]: 0.15 (inactive)
z-score [5]: 0.503 (inactive)

COc1cc(Cc2cc3c(c(CCc4ccccc4)n2)[Si](C(C)C)(C(C)C)O[C@H]3c2ccccc2)cc(OC)c1OC
composite z-score [1]: 0.41 (inactive)
composite z-score (XIP peptide (Xip251-270)): 0.202
z-score [2]: 0.578
z-score [3]: -5.59 (inactive)
z-score [4]: -0.167 (inactive)
z-score [5]: -0.286 (inactive)

C=CC[C@]12N=C(c3ccc(OCCCO)cc3)O[C@H]1c1ccccc1N(CCC)C2=O
composite z-score [1]: -0.0641 (inactive)
composite z-score (XIP peptide (Xip251-270)): 0.842
z-score [2]: -2.33
z-score [3]: -4.5 (inactive)
z-score [4]: -0.206 (inactive)
z-score [5]: -0.234 (inactive)

COc1ccc(CCNC(=O)[C@@H]2c3ccccc3C(=O)N(Cc3cc(F)cc(C(F)(F)F)c3)[C@H]2c2ccc(CO)cc2)cc1
composite z-score [1]: 0.614 (inactive)
composite z-score (XIP peptide (Xip251-270)): 0.906
z-score [2]: -1.42
z-score [3]: -3.95 (inactive)
z-score [4]: -0.0525 (inactive)
z-score [5]: 0.275 (inactive)

COCCCNC(=O)[C@@]1(Cc2ccccc2I)c2ccccc2C(=O)N(C2CCCCC2)[C@H]1c1ccc(CO)cc1
composite z-score [1]: 0.26 (inactive)
composite z-score (XIP peptide (Xip251-270)): 0.744
z-score [2]: -1.99
z-score [3]: -5.35 (inactive)
z-score [4]: -0.0463 (inactive)
z-score [5]: 0.155 (inactive)

CC(C)N1CC=CC23O[C@@H]4/C=C\CCCOC(=O)C4[C@H]2C(=O)N(C(C)CO)[C@@H]3C1=O (stereo partly specified)
composite z-score [1]: -0.0835 (inactive)
composite z-score (XIP peptide (Xip251-270)): 0.0575
z-score [2]: 0.261
z-score [3]: -4.1 (inactive)
z-score [4]: -1.36 (inactive)
z-score [5]: -0.988 (inactive)

C=CCNC(=O)[C@H]1[C@@H]2C(=O)O[C@@H](c3ccccc3)[C@@H](c3ccccc3)N2[C@@H](c2ccc(O)cc2)[C@]12C(=O)Nc1ccc(C#CCC(C(=O)OC)C(=O)OC)cc12
composite z-score [1]: 0.835 (inactive)
composite z-score (XIP peptide (Xip251-270)): 0.764
z-score [2]: -0.214
z-score [3]: -2.88 (inactive)
z-score [4]: 0.0976 (inactive)
z-score [5]: 0.543 (inactive)

C=C(CC1([C@@H](NP(=O)(c2ccccc2)c2ccccc2)[C@H]2C[C@@H]2CCCC)CC1)c1cccc(OC)c1
composite z-score [1]: -0.68 (inactive)
composite z-score (XIP peptide (Xip251-270)): -0.207
z-score [2]: -0.0814
z-score [3]: -1.55 (inactive)
z-score [4]: 0.731 (inactive)
z-score [5]: 0.788 (inactive)

CCOC(=O)C1=CC[C@@H](c2ccccc2)N(S(=O)(=O)c2ccc(C)cc2)[C@@H]1C#N
composite z-score [1]: 0.216 (inactive)
composite z-score (XIP peptide (Xip251-270)): 0.423
z-score [2]: -0.465
z-score [3]: -4.26 (inactive)
z-score [4]: -1.95 (inactive)
z-score [5]: -2.5 (inactive)

CC[C@@H](O[Si](C#C[Si](C(C)C)(C(C)C)C(C)C)(C(C)C)C(C)C)c1cn([C@H](C)c2ccccc2)nn1
composite z-score [1]: -0.645 (inactive)
composite z-score (XIP peptide (Xip251-270)): -0.0862
z-score [2]: -0.38
z-score [3]: 0.0519 (inactive)
z-score [4]: 0.0891 (inactive)
z-score [5]: -0.469 (inactive)

C=C(COC)/C(=C/C[C@@H](OC(=O)c1ccncc1)c1ccccc1OCCO)c1cnc2ccccc2c1
composite z-score [1]: 0.882 (inactive)
composite z-score (XIP peptide (Xip251-270)): 0.745
z-score [2]: -3.1
z-score [3]: -4.25 (inactive)
z-score [4]: 0.112 (inactive)
z-score [5]: -0.291 (inactive)

COC(=O)[C@@]1(Cc2ccc(F)cc2)[C@H]2c3cc(C(=O)N(C)C)n(CCF)c3C[C@H]2CN1C(=O)c1ccccc1
composite z-score [1]: 0.588 (inactive)
composite z-score (XIP peptide (Xip251-270)): 0.779
z-score [2]: -0.552
z-score [3]: -5.09 (inactive)
z-score [4]: -0.847 (inactive)
z-score [5]: -0.595 (inactive)

COCCOC(=O)N1C(=O)[C@@]2(c3cc(C#CC4=CCCCC4)ccc31)[C@H](c1ccc(O)cc1)N1[C@H](c3ccccc3)[C@H](c3ccccc3)OC(=O)[C@H]1[C@@H]2C(=O)N1CCc2cc(OC)c(OC)cc2C1
composite z-score [1]: 2.12 (inactive)
composite z-score (XIP peptide (Xip251-270)): 0.556
z-score [2]: -2.06
z-score [3]: 0.0698 (inactive)
z-score [4]: 0.301 (inactive)
z-score [5]: 0.404 (inactive)

[N-]=[N+]=NCc1ccccc1[C@H]1OC(c2ccc(OCCCO)cc2)=N[C@@]1(Cc1ccccc1N=[N+]=[N-])C(N)=O
composite z-score [1]: -0.19 (inactive)
composite z-score (XIP peptide (Xip251-270)): 0.599
z-score [2]: -0.885
z-score [3]: -6.25 (inactive)
z-score [4]: 0.052 (inactive)
z-score [5]: 0.516 (inactive)

CC1C2C(CCCO)=CC(C3C(=O)N(C(N)=O)C(=O)C23)N1Cc1cccc(OC(F)(F)F)c1 (stereo unspecified)
composite z-score [1]: 1.51 (inactive)
composite z-score (XIP peptide (Xip251-270)): 0.256
z-score [2]: -0.128
z-score [3]: -7.99 (inactive)
z-score [4]: 0.37 (inactive)
z-score [5]: 0.181 (inactive)

COc1ccc(C#Cc2ccc3c(c2)[C@]2(C(=O)N3)[C@H](c3ccccc3OCCO)N3[C@H](c4ccccc4)[C@H](c4ccccc4)OC(=O)[C@H]3[C@@H]2C(=O)NC[C@H](O)c2ccccc2)cc1
composite z-score [1]: 0.134 (inactive)
composite z-score (XIP peptide (Xip251-270)): 0.709
z-score [2]: -2.01
z-score [3]: -1.77 (inactive)
z-score [4]: -0.11 (inactive)
z-score [5]: 0.108 (inactive)
